# Assay outcomes (PubChem BioAssay)
# Most compounds without a hit are left out; they make up all but 19% or so of the library.
# ELG1 DNA repair: blocks ELG1-dependent DNA repair in HEK293T cells. HEK293T ELG1-luciferase reporter, luminescence, 16 h; DNA damage induced by 5-fluorouridine. 2.3% of 330,000 active. Potency, µM (highest dose often 46.1 µM), without a hit: at the top dose activity change, negative = inhibition, usual class: inhibitors; note: potency is the fitted concentration of half-maximal effect; nearly all actives have a fitted effect of over 55% in size
#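 Cells (2,000 per well) received 5-fluorouridine plus test compound or DMSO and were incubated 16 hr at 37 °C, 5% CO2. Luciferase activity was read by luminescence 30 min after ONE-Glo addition; signal suppression marked inhibition of damage-induced ELG1 function.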
# TDP1 inh: blocks human tyrosyl-DNA phosphodiesterase 1 | Q9NUW8 | recombinant TDP1, AlphaScreen DNA substrate cleavage | Potency, µM (doses to about 130 µM), inactives show at the top dose activity change, negative = inhibition, usual class: inhibitors | 0.28% of 350,000 active; note: potency is the fitted concentration of half-maximal effect; nearly all actives have a fitted effect of over 40% in size
# Target sequence (Q9NUW8 whole entry, looked up): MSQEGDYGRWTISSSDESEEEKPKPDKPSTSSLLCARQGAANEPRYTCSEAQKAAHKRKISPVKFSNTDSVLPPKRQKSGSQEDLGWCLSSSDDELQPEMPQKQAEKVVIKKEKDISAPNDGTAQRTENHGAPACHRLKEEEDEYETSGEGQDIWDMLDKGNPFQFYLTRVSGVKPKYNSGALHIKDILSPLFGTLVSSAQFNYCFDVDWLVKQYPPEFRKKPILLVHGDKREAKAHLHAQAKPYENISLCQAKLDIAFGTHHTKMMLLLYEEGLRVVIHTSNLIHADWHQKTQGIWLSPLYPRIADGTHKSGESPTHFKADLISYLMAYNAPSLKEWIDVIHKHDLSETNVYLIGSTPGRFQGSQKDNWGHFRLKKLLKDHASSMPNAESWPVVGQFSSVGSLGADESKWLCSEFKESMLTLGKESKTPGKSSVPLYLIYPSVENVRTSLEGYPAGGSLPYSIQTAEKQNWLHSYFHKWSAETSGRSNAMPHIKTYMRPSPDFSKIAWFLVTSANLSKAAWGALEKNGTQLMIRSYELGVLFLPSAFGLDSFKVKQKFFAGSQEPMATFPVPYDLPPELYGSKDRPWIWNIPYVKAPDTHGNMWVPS
#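 Compounds were preincubated with Tdp1 (1 nM final) for 15 min at room temperature before substrate (15 nM final) started a 5 min reaction; beads (10 ug/ml final) were then added for 10 min before AlphaScreen detection.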
# DT40 TDP1 CPT: DT40-hTDP1 cell growth loss with CPT | 12% of 420,000 active | chicken DT40 Tdp1-/-;hTDP1 cells + 20 nM CPT, ATP luminescence, 48 h | Potency, µM (titrated, usually from 46.2 µM), without a hit: at the highest dose activity change, negative = growth inhibition, usual class: inhibitors; note: potency is the fitted concentration of half-maximal effect; nearly all actives have a fitted effect of over 55% in size
#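 Cell growth measured by CellTiter-Glo luminescence after a minimum 48 h, 37 C compound exposure with 20 nM CPT in Tdp1-knockout DT40 cells stably expressing hTDP1, seeded 400/well; qHTS titration format.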
# TDP1 cell noCPT: qHTS for Inhibitors of human tyrosyl-DNA phosphodiesterase 1 (TDP1): qHTS in cells in absence of CPT; DT40 Tdp1-/- hTDP1 cells, no CPT, ATP luminescence, 48 h; Potency, µM (doses to about 46.2 µM), inactives show at the top dose activity change, negative = growth inhibition, hits mostly inhibitors; 15% of 420,000 active; note: potency is the fitted concentration of half-maximal effect; nearly all actives have a fitted effect of over 55% in size
#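 No-CPT arm: Tdp1-/-;hTDP1 DT40 cells (400/well) plus compounds, incubated ≥48 hr at 37 °C. Readout CellTiter-Glo luminescence.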
# Giardia killer: kills Giardia lamblia; Giardia lamblia trophozoite viability; activity change, % at 7.66 µM, hits read low; 0.15% of 340,000 active; AID 540267; in the data active = activity change below about -80%; inconclusive = between about -30% and that limit;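 note: parasites exposed to compound for two days anaerobically before the ATP read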
#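 ATP-content bioluminescence gauges trophozoite survival. Cells (100/well) receive compound and incubate anaerobically for 48 hrs at 37 deg C; detection reagent follows for 15-30 min at room temperature.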
# IL1B secr inh: inhibitors of inflammasome signaling (IL-1 beta secretion) | THP-1 LPS/ATP IL-1B secretion, AlphaLISA, 16 h; active compounds read low | 4.7% of 360,000 active | activity change, % at 57.5 µM; in the data active = activity change below about -50%; inconclusive = mostly about -30% to -49%
#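 Secreted IL-1B measured by AlphaLISA bead assay after 16 h compound exposure of THP-1 cells; compounds (final up to 57.5 uM) added 1 h before LPS (250 ng/mL) and ATP (1.25 mM) stimulation; lower signal means less secretion.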
# The depositor's hits bear a star; ? = inconclusive; · = no result shown; [ ] = dose if it differs, or a comment. Unless noted, calls come from the whole dose curve; as a rule, active = well fitted curve in the direction sought with a large enough effect; inconclusive = small, poorly fitted or top-dose-only effect, or another doubt; inactive = no such curve, though single readings can be large; an effect the other way counts as inactive or inconclusive. % is set by controls: 0 for no effect and ±100 for the full control effect.
SMILES,ELG1 DNA repair,TDP1 inh,DT40 TDP1 CPT,TDP1 cell noCPT,Giardia killer,IL1B secr inh
O=C(NC1CCCC1)C(c1ccc(Cl)cc1)N(Cc1ccc(F)cc1)C(=O)CCl (stereo unspecified),-2%,4%,2.6µM*,2.6µM*,-3,?
Cc1cnnc2ccccc12,·,·,2%,-5%,·,·
COc1ccc(C2C(C#N)=C3NC(=O)c4c(sc5c4CCCCC5)N3C3=C2C(=O)CC(C)(C)C3)cc1 (stereo unspecified),?,8%,16µM*,23µM*,-9,-24
Cc1cccc2cc(CN(CC3CCCO3)C(c3nnnn3Cc3ccco3)C(C)C)c(=O)[nH]c12 (stereo unspecified),?,7%,16µM*,15µM*,1,-61*
CCCCn1c(CCl)nc2cc(S(=O)(=O)N3CCOCC3)ccc21,?,2%,4.6µM*,6.5µM*,18,·
Cc1ccc(C(CNC(=O)Nc2ccc(Cl)cc2)N2CCN(C)CC2)cc1 (stereo unspecified),27%,2%,?,?,-20,?
O=C1CCN(CCc2ccccc2)CCN1[C@H](CSc1ccc(Br)cc1)c1ccccc1,14%,1%,?,18µM*,-26,17
O=C1C=C(c2ccccc2Oc2ccccc2)C[C@@H](c2ccc3c(c2)OCO3)C1,6.5µM*,1%,16µM*,?,18,-58*
CCCCc1cc2c(cn1)=C(OC(=O)c1cccs1)C(C)(OC(=O)CC)C(=O)C=2 (stereo unspecified),·,8%[21 µM],·,·,·,·
COc1ccc(CNC(=O)c2ccc3c(c2)CCN3S(=O)(=O)c2ccc(Cl)cc2)cc1,·,7%,?,16µM*,·,·
CC(C)(C)OC(=O)C[C@H]1C/C=C\C[C@@H](CC(=O)N(CCO)Cc2ccccc2)C(=O)N[C@H](Cc2ccccc2)COC1=O,-7%,-6%,?,?,4,-13
Cc1ccc(CN(Cc2cccn2-c2nnc(N3CCCC3=O)s2)C(=O)Nc2cc(C)cc(C)c2)cc1,·,0%,?,?,·,·
Cc1ccc(-c2cc3ncc(C#N)c(N)n3n2)cc1,?,4%,0%,-2%,?,-1
Cc1ccc(F)cc1C(=O)N1CCOCC1c1cc(C(=O)Nc2ccccc2)no1 (stereo unspecified),·,·,?,?,·,9
COc1ccccc1C(=O)Nc1c(C(=O)Nc2ccccc2F)oc2ccccc12,·,-1%,21µM*,26µM*,·,·
CC1CCN(S(=O)(=O)c2ccc(NC(=O)Cc3ccc(S(=O)(=O)N4CCOCC4)s3)cc2)CC1,-30%,1%,18µM*,23µM*,15,17
COc1cc(C2C(C#N)=C(N)Oc3cc4c(cc32)OCO4)cc(OC)c1OC (stereo unspecified),?,8%,0.18µM*,0.16µM*,-5,81
COc1ccc(-c2ccc(C(=O)NCC3CCOCC3)c3occc23)c(C)c1,·,·,?,?,·,-11
O/N=C1\CCc2cc(Cl)ccc21,?,4%,-20%,-19%,-19,13
CCOC(=O)c1cc(-c2ccccc2)sc1NC(=O)COC(=O)c1cccc(S(N)(=O)=O)c1,8%,5%,?,10µM*,2,-11
CC(=O)Nc1sc2c(c1C(c1cccc(Cl)c1)N1CCN(CCO)CC1)CCCC2 (stereo unspecified),7%,8%,16µM*,26µM*,1,-16
CC(C)(C)c1ccc(OCC(=O)Nc2c(C(=O)c3ccc(F)cc3)oc3ccccc23)cc1,·,-3%,?,?,·,·
N#Cc1c(NC(=O)c2cc(C3CC3)on2)sc2c1CCC2,12%,-7%,10µM*,12µM*,5,37
Cc1ccc(Cc2nc3ccccc3nc2SCC(=O)NCc2ccccc2Cl)cc1,·,11%,?,?,·,·
